PubChem BioAssay (NCATS)
Inconclusive results are not listed. Activity calls are given as the source filed them. Calls come from the whole dose curve; as a rule, active = well fitted curve in the direction sought with a large enough effect; inconclusive = small, poorly fitted or top-dose-only effect, or another doubt; inactive = no such curve, though single readings can be large; an effect the other way counts as inactive or inconclusive.

Key:
[1] = Quantitative High-Throughput drug screen in 47 multiple myeloma cell lines against the NCATS MIPE library collection: KMS26_JCRB cell viability assay (AID 1918975); note: nearly all actives have a fitted effect of over 45% in size
Summary of the method: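 Viability readout: CellTiter-Glo luminescence following 5 min room-temperature incubation with reagent. Prior exposure: 48 h, 37C, humidified 5% CO2, 500 cells per well.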

[2] = Quantitative High-Throughput drug screen in 47 multiple myeloma cell lines against the NCATS MIPE library collection: MMM1_PLB cell viability assay (AID 1918976); note: nearly all actives have a fitted effect of over 35% in size
Summary of the method: (§1)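 MIPE 4.0 approved/investigational drugs; 500 cells/well; 48 h 37 °C humidified 5% CO2; CTG luminescence readout; DMSO = 100%, media = 0% viability.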

[3] = Quantitative High-Throughput drug screen in 47 multiple myeloma cell lines against the NCATS MIPE library collection: MOLP8_DSMZ cell viability assay (AID 1918977); note: nearly all actives have a fitted effect of over 45% in size
Summary of the method: as §1

[4] = Quantitative High-Throughput drug screen in 47 multiple myeloma cell lines against the NCATS MIPE library collection: NCIH929_DSMZ cell viability assay (AID 1918978); note: nearly all actives have a fitted effect of over 35% in size
Summary of the method: as §1

[5] = Quantitative High-Throughput drug screen in 47 multiple myeloma cell lines against the NCATS MIPE library collection: OCIMY1_PLB cell viability assay (AID 1918979); note: nearly all actives have a fitted effect of over 35% in size
Summary of the method: as §1

[6] = Quantitative High-Throughput drug screen in 47 multiple myeloma cell lines against the NCATS MIPE library collection: MM1S_ATCC cell viability assay (AID 1918980); note: nearly all actives have a fitted effect of over 45% in size
Summary of the method: as §1

[7] = Quantitative High-Throughput drug screen in 47 multiple myeloma cell lines against the NCATS MIPE library collection: MM1R_ATCC cell viability assay (AID 1918981); note: nearly all actives have a fitted effect of over 35% in size
Summary of the method: as §1

[8] = Quantitative High-Throughput drug screen in 47 multiple myeloma cell lines against the NCATS MIPE library collection: LP1_DSMZ cell viability assay (AID 1918982); note: nearly all actives have a fitted effect of over 35% in size
Summary of the method: as §1

[9] = Quantitative High-Throughput drug screen in 47 multiple myeloma cell lines against the NCATS MIPE library collection: KMS28PE_JCRB cell viability assay (AID 1918983); note: nearly all actives have a fitted effect of over 35% in size
Summary of the method: as §1

[10] = Quantitative High-Throughput drug screen in 47 multiple myeloma cell lines against the NCATS MIPE library collection: L363_DSMZ cell viability assay (AID 1918984); note: nearly all actives have a fitted effect of over 40% in size
Summary of the method: as §1

Measured: Potency
Potency is the fitted concentration of half-maximal effect.

CCn1nnc2c(N3CCOCC3)nc(-c3ccc(NC(=O)Nc4ccc(C(=O)N5CCN(C)CC5)cc4)cc3)nc21
active: [1] 41.8 nM | [2] 33.2 nM | [3] 3.7 nM | [4] 6.6 nM | [5] 5260 nM | [6] 33.2 nM | [7] 46.9 nM | [8] 46.9 nM | [9] 5.9 nM

CC[C@@H]1C(=O)N(C)c2cnc(Nc3ccc(C(=O)NC4CCN(C)CC4)cc3OC)nc2N1C1CCCC1
active: [1] 3720 nM | [2] 13200 nM | [3] 4690 nM | [4] 2350 nM | [5] 469 nM | [6] 4180 nM | [7] 1180 nM | [8] 166 nM | [9] 74.3 nM

O=C(CCCCCCC(=O)Nc1ccc([C@H]2O[C@@H](CSc3nc(-c4ccccc4)c(-c4ccccc4)o3)C[C@@H](c3ccc(CO)cc3)O2)cc1)NO
active: [1] 23500 nM | [2] 13200 nM | [3] 14800 nM | [4] 9350 nM | [5] 18700 nM | [6] 9350 nM | [7] 16600 nM | [8] 11800 nM | [9] 16600 nM

CC(C)(C)c1cnc(CSc2cnc(NC(=O)C3CCNCC3)s2)o1
active: [1] 148 nM | [2] 105 nM | [3] 83.3 nM | [4] 264 nM | [5] 1660 nM | [6] 66.2 nM | [7] 105 nM | [8] 105 nM | [10] 166 nM

CCCCc1nc2cc(C=CC(=O)NO)ccc2n1CCN(CC)CC
active: [1] 526 nM | [2] 418 nM | [3] 132 nM | [4] 935 nM | [5] 1660 nM | [6] 526 nM | [7] 235 nM | [8] 74.3 nM | [9] 526 nM

CCC1=C[C@@H]2CN(C1)Cc1c([nH]c3ccccc13)[C@@](C(=O)OC)(c1cc3c(cc1OC)N(C)[C@@H]1[C@@](O)(C(=O)OC)[C@H](OC(C)=O)[C@]4(CC)C=CCN5CC[C@]31[C@@H]54)C2
active: [1] 2960 nM | [2] 1870 nM | [3] 33.2 nM | [4] 2090 nM | [5] 2090 nM | [6] 372 nM | [7] 187 nM | [8] 33.2 nM | [9] 20.9 nM

O=C(Nc1cc(C(F)(F)F)cc(C(F)(F)F)c1)c1cc(Cl)ccc1O
active: [1] 1180 nM | [2] 296 nM | [3] 1480 nM | [4] 1480 nM | [5] 3320 nM | [6] 590 nM | [7] 1050 nM | [8] 469 nM | [9] 1660 nM | [10] 833 nM

COc1ccc(OC)c(-c2nnc3ccc(-c4ccc(OC)c(O[C@@H]5CCOC5)c4)nn23)c1
active: [1] 20900 nM | [2] 11800 nM | [3] 9350 nM | [4] 9350 nM | [5] 20900 nM | [6] 7430 nM | [7] 8330 nM | [8] 14800 nM | [9] 14800 nM | [10] 10500 nM

O=C(NC1CCNCC1)c1[nH]ncc1NC(=O)c1c(Cl)cccc1Cl
active: [1] 187 nM | [2] 418 nM | [3] 148 nM | [4] 418 nM | [5] 2640 nM | [6] 105 nM | [7] 296 nM | [8] 264 nM | [9] 235 nM | [10] 469 nM

O=C(Nc1ncc(-c2cc(C(F)F)nn2-c2c(Cl)cccc2Cl)s1)C1CC1
active: [1] 2640 nM | [2] 2640 nM | [3] 2090 nM | [4] 2640 nM | [5] 743 nM | [6] 1480 nM | [7] 1320 nM | [8] 1050 nM | [9] 935 nM | [10] 235 nM

CCc1c2c(nc3ccc(O)cc13)-c1cc3c(c(=O)n1C2)COC(=O)[C@]3(O)CC
active: [1] 2350 nM | [2] 833 nM | [3] 166 nM | [4] 46.9 nM | [5] 590 nM | [6] 11.8 nM | [7] 11.8 nM | [8] 662 nM | [9] 166 nM | [10] 590 nM

CC(C)=CCCC(C)=CCCC(C)=CCSc1ccccc1C(=O)O
active: [1] 4180 nM | [2] 1320 nM | [3] 1480 nM | [4] 526 nM | [5] 33.2 nM | [6] 5260 nM | [7] 3320 nM | [9] 1660 nM

COCCn1c2c([n+](Cc3cnccn3)c1C)C(=O)c1ccccc1C2=O
active: [1] 14.8 nM | [2] 16.6 nM | [3] 23.5 nM | [4] 33.2 nM | [5] 26.4 nM | [6] 3.7 nM | [7] 4.2 nM | [8] 13.2 nM | [9] 26.4 nM

CCC[C@H](NC(=O)C(C#N)=Cc1cccc(Br)n1)c1ccccc1
active: [1] 1480 nM | [2] 2960 nM | [3] 1480 nM | [4] 1050 nM | [5] 6620 nM | [6] 7430 nM | [7] 1660 nM | [8] 5260 nM | [10] 7430 nM
